Shn3 inh set2: reduction of Shn3 3'UTR firefly luciferase signal, primary screen, Schnurri-3 inhibitor project, cell-based, Clone20 osteoblasts, set 2. inhibition, % at 12.5 µM. AID 588674, 2011. Clone20 osteoblast Shn3 3'UTR firefly luciferase, 24 h. hit rate 0.52% among 360,000;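 active = mean inhibition of at least 75% with every replicate also reaching 75%; inconclusive = mean inhibition at least 75% but some replicate below; inactive = mean inhibition below 75%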;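 also: 0% = median of neutral control wells and 100% = pilot-screen positive control compound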
Peg3 prom inh: Peg3 promoter-driven luciferase inhibitors, primary screen, cell-based, HeLa, luciferase luminescence; HeLa PEG-Prom luciferase reporter, overnight; inhibition, % at 20 µM; hit rate 1.7% among 360,000;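 active = inhibition of at least 50% at 20 µM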
TROY signal inh: inhibitors of TROY-driven NF-kB signaling, primary screen, Q293 LMP1-TROYcd cells, NF-kB luciferase, uHTS | Q293 LMP1-TROYcd NF-kB luciferase reporter, 4 h | inhibition, % at 10 µM | hit rate 0.98% among 360,000 | AID 1347056, 2019;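 active = compounds whose plate-normalised and pattern-corrected inhibition of the luciferase reporter signal at the single screening dose is 50% or more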
TWEAK Fn14 block: inhibitors of TWEAK-Fn14 signaling, primary screen, luciferase reporter cells, uHTS. TWEAK-stimulated Fn14 reporter cells, luciferase luminescence, 8 h. inhibition, % at 10 µM. hit rate 2% among 360,000. AID 1159606, 2016; in the data active = inhibition above about 50%
LMP1 NFkB inh: EBV LMP1-driven NF-kappaB luciferase reporter inhibitors, primary screen, cell-based, luminescence, single point; inhibition, % at 12.5 µM; LMP1-induced NF-kappaB luciferase reporter cells; hit rate 0.69% among 350,000; AID 504558, 2011; in the data active = inhibition above about 41%; inconclusive = no clear call, values can overlap the other calls;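 also: 0% = neutral control wells and 100% = reference inhibitor control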
MITF TRPM1 inh: inhibitors of MITF-dependent TRPM1 promoter reporter, primary screen, cell-based, SK-MEL-5, single point, luciferase; inhibition, % at 12.5 µM; hit rate 0.83% among 330,000; SK-MEL-5 TRPM1 promoter luciferase, 24 h;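 active = mean inhibition across replicates of 60% or more, whatever share of single replicates reaches that level; inconclusive = some that reach 60%, reason not given; inactive = mean inhibition across replicates below 60%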
* = called active by the depositor; ? = inconclusive; . = no result shown. Only some compounds are listed: those with a hit (about 4.1% of all), similar ones and a draw of the others.

SMILES	Shn3 inh set2	Peg3 prom inh	TROY signal inh	TWEAK Fn14 block	LMP1 NFkB inh	MITF TRPM1 inh
O=S(=O)(/N=C(/Nc1cccnc1)c1ccccc1)c1ccc(F)cc1F	-15	4	3	6	-7	-7
COc1cccc(CN2C(=O)CCC2(C)C(=O)NC2CCCC2)c1 (stereo unspecified)	1	1	-9	1	2	-1
Cc1ccc(-c2nc(=S)c3c(n2CCN2CCOCC2)CC(C)(C)OC3)cc1	-1	-10	52*	21	-2	-2
CCCNC(=O)C1(C)CCCN(C(=O)c2c(F)ccc(C)c2F)C1 (stereo unspecified)	-4	6	-1	1	.	.
COc1ccc([N+](=O)[O-])c(S(=O)(=O)c2ccc(Cl)cc2)n1	94*	105*	66*	97*	62*	71*
CC(=O)N(CCc1ccccc1C)Cc1cc2cc3c(cc2[nH]c1=O)OCO3	4	7	.	100*	8	2
C=C1C(=O)[C@]23C[C@H]1CC[C@H]2[C@]1(C)[C@@H](OC(C)=O)CC[C@@](C)(C(=O)O)[C@H]1C[C@@H]3OC(C)=O	33	33	-15	46	.	.
COCCn1c(C)cc(C(=O)COC(=O)c2n[nH]c3ccccc23)c1C	27	-10	54*	86*	55*	-2
CCN(CC)c1ccc(/C=C/c2ccc3ccc(OC)cc3[n+]2CC)cc1	87*	47	45	63*	35	81*
O=C(c1ccco1)N1CCN(c2ncnc3c2nnn3Cc2ccccc2Cl)CC1	14	16	11	-24	10	8
COc1ccc(S(=O)(=O)N2CCN(C(=O)c3cc(-c4ccc(Br)cc4)n[nH]3)CC2)cc1OC	91*	35	43	38	18	22
CCOC(=O)N1CCC(Nc2c([N+](=O)[O-])cc(C(=O)O)cc2[N+](=O)[O-])CC1	-5	-8	-11	30	-1	0
CCN(CC)S(=O)(=O)c1ccc(N=NC2=C(O)CCCC2=O)cc1	10	3	7	2	63*	-6
O=C(Nc1cc([N+](=O)[O-])ccc1Cl)C(Sc1ccccc1)c1ccccc1 (stereo unspecified)	9	28	-6	-9	-10	4
CCC1CCc2c(sc3nc(SCC(=O)NCc4ccco4)n(-c4ccccc4)c(=O)c23)C1 (stereo unspecified)	40	1	8	-16	-29	11
NS(=O)(=O)c1ccc2nc(NC(=O)Nc3ccccc3F)sc2c1	-49	-386	8	51*	-78	-73
COc1ccc(N(CC(=O)Nc2ccc(S(=O)(=O)N3CCOCC3)cc2)S(=O)(=O)c2ccc(F)cc2)cc1	20	33	-11	3	-2	16
Cc1ccc(Cc2cnc(N3C(=N)SC(C)C3=O)s2)cc1 (stereo unspecified)	3	27	49	-32	6	-17
COc1ccc(CCNC(=O)c2cc3c(=O)n4cccc(C)c4nc3n(CCCN3CCOCC3)c2=N)cc1	22	57*	-4	-8	-42	73*
COc1ccc(CN=C(C)c2c(C(F)(F)F)[nH]n(-c3nc4ccccc4s3)c2=O)cc1	-32	-258	-34	58*	-27	-31
CCN1CCN(Cc2ccc(NC(=O)c3ccc(C)c(NC(=O)c4ccno4)c3)cc2C(F)(F)F)CC1	18	18	4	-53	47*	-6
CC(=O)Nc1ccc(OCCCNC(=O)c2c(-c3ccccc3)noc2C)cc1	22	11	2	4	58*	10
COc1ccc(C(=O)C(CN2CCCC2)c2ccccc2)cc1 (stereo unspecified)	11	104*	-35	36	-31	64*
COc1cc(/C=N/NC(=O)c2ccc(N)cc2)ccc1OC(=O)c1cccc(C)c1	1	-30	53*	4	30	-12
CCn1cc(C(=O)NCCCN2CCC(C)CC2)c(=O)c2cc(S(=O)(=O)N(C)C3CCCCC3)ccc21	20	14	14	-10	-10	-4
CC(=S)c1c(C)cc2cc(C)ccn12	-1	-4	13	5	1	-20
CCCOc1ccc(F)cc1-c1cc(C(=O)Nc2cc(OC)c(OC)c(OC)c2)[nH]n1	22	44	9	64*	.	.

Source: PubChem BioAssay (several laboratories)
